Laboratory results taken from ChEMBL document CHEMBL3988442, “University of Dundee, Small-Polar-MMV Screening Library” (2021).
For some assays here: Results with a measured potency or affinity are listed apart.

Tests used:
Parameters in all cases: scale not given: direction of the effect not stated beside the values
[1] = biological target: Protein translocase subunit SecA (Escherichia coli (strain K12)) (UniProt P10408); experiment: Assay to Identify E. coli SecA ATPase Inhibitors; type: functional; details: 30 µM
Protein translocase subunit SecA (Escherichia coli (strain K12)), sequence (P10408 whole entry): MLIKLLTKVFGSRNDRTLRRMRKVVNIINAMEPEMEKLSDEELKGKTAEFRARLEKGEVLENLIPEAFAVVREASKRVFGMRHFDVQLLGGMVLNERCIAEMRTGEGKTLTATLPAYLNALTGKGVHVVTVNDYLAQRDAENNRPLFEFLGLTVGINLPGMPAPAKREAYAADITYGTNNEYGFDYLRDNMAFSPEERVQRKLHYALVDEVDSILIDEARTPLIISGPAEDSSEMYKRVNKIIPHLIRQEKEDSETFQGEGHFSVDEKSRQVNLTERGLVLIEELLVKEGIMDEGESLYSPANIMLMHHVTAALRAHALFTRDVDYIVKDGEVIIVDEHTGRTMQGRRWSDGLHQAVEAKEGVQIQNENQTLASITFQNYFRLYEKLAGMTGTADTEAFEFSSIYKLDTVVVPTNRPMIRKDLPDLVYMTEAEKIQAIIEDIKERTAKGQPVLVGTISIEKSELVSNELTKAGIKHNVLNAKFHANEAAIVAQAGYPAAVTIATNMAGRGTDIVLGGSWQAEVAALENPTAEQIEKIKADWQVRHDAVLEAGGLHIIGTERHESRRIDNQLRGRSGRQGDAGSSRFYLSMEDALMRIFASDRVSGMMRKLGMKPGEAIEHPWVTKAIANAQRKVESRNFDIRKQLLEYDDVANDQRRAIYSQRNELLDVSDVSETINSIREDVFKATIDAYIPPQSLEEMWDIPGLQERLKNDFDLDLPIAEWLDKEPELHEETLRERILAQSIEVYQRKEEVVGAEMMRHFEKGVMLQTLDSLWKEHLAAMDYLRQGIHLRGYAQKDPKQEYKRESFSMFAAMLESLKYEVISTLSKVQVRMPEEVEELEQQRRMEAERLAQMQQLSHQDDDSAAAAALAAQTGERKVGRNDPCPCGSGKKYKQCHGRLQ

[2] = biological target: T1, Ubiquitin-activating enzyme e1, putative (Leishmania donovani (strain BPK282A1)) (UniProt E9BSI1); experiment: Leishmania donovani Ubiquitin Activating Enzyme (LdE1); type: functional; details: 30 µM
T1 sequence (whole entry): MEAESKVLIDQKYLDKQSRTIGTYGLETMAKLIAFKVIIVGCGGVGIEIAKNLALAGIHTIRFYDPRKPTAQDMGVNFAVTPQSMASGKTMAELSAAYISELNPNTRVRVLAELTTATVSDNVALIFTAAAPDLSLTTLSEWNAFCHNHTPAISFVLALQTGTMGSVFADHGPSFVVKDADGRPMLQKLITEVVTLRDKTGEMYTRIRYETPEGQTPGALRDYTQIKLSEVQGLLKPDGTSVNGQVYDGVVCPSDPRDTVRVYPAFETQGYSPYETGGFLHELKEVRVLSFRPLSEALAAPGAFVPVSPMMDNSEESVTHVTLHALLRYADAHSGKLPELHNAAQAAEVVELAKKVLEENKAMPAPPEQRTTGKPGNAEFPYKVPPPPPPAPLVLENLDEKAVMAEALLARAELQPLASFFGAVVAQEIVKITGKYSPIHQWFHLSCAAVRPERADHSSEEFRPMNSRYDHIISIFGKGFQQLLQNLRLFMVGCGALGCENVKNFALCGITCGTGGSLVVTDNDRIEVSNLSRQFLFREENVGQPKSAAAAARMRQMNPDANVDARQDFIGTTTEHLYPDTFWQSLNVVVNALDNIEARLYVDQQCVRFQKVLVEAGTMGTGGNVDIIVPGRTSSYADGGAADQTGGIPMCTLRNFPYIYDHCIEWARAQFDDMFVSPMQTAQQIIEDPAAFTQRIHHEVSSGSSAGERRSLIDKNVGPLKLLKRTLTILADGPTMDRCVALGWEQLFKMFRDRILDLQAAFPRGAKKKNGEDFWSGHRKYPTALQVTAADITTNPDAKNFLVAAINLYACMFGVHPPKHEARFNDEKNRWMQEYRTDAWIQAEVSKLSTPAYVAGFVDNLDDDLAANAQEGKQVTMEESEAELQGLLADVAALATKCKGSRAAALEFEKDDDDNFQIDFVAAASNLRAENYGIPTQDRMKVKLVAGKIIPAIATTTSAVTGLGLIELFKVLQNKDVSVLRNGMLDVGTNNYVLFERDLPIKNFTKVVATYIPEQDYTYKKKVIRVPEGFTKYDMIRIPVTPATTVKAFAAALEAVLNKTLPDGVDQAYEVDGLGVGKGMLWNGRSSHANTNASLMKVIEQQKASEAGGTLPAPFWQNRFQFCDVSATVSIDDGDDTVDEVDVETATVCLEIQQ

[3] = biological target: AMP-activated protein kinase, AMPK (Homo sapiens) (UniProt P54646+O43741+P54619+Q9UGJ0+Q9Y478+Q13131+Q9UGI9); experiment: AMP-dependent Kinase enzyme assay. An in vitro enzyme assay that detects ADP turnover that is directly proportional to AMPK activity. This uses naive AMPK that is activated during the assay with MK-8722; type: functional; details: 30 µM
[4] = biological target: Sialic acid-binding Ig-like lectin 9 (Homo sapiens) (UniProt Q9Y336); experiment: Hs-Siglec9 ALPHAscreen SOP 20170721; details: 10 µM
Sialic acid-binding Ig-like lectin 9 (Homo sapiens), sequence (Q9Y336 whole entry): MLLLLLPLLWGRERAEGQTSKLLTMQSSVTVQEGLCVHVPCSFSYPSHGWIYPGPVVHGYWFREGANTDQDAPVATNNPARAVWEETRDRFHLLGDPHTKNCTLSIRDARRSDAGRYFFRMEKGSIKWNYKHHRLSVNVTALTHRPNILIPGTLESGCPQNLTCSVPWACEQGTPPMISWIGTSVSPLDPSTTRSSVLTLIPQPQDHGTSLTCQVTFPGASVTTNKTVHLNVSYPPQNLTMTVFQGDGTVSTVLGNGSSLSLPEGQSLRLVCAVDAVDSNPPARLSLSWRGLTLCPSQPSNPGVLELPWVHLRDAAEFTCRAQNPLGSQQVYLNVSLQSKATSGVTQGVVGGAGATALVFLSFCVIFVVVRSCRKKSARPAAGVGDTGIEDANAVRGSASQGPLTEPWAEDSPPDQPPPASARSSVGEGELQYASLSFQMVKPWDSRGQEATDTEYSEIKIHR

Trypanosoma cruzi = experiment: Trypanosoma cruzi phosphomannomutase and mannose-1-phosphate guanylyltransferase assay; type: functional; details: 10 µM
[5] = biological target: T2, Arginase-2, mitochondrial (Homo sapiens) (UniProt P78540); experiment: in vitro enzyme assay to detect the production of urea directly proportional to the activity of Arginase II; type: functional; details: 33.3 µM; note: in the data most compounds retested in dose-response had high values
T2 sequence (whole entry): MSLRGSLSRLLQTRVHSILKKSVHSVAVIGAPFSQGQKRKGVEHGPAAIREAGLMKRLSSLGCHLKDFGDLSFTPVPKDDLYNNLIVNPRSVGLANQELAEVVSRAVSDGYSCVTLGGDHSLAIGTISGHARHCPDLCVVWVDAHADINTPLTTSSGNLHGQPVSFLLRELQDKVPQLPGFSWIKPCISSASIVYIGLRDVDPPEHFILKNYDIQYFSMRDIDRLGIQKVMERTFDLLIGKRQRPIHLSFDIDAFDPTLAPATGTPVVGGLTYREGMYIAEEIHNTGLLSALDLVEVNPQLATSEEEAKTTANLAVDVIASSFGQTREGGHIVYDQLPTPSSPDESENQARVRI

[6] = biological target: T3, Proteasome subunit beta (Trypanosoma cruzi) (UniProt O96673); experiment: Trypanosoma cruzi proteasome chymotrypsin-like activity (TcProtChymo) assay.; note: in the data most compounds retested in dose-response had high values; type: functional; details: 9.37 µM
T3 sequence (whole entry): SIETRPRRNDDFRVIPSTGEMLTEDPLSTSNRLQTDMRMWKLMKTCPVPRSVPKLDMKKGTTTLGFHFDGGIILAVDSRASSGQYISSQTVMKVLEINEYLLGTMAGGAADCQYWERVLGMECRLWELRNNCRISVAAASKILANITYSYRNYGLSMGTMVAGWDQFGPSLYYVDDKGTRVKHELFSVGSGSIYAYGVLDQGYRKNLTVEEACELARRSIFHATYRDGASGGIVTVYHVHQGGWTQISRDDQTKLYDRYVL

Homo sapiens = organism: Homo sapiens; experiment: To identify inhibition of the IFN signalling (Jak-Stat) pathway via expression of an eGFP reporter gene under the control of an IFN-stimulated response element (ISRE) containing MxA promoter.; type: functional; details: 30 µM
[7] = biological target: T4, Tyrosyl-tRNA synthetase, putative (Trypanosoma cruzi (strain CL Brener)) (UniProt Q4DSP6); experiment: Trypanosoma cruzi tyrosyl tRNA synthetase (TcYRS) _High Tyrosine SOP; type: functional; details: 30 µM; note: in the data most compounds retested in dose-response had high values
T4 sequence (whole entry): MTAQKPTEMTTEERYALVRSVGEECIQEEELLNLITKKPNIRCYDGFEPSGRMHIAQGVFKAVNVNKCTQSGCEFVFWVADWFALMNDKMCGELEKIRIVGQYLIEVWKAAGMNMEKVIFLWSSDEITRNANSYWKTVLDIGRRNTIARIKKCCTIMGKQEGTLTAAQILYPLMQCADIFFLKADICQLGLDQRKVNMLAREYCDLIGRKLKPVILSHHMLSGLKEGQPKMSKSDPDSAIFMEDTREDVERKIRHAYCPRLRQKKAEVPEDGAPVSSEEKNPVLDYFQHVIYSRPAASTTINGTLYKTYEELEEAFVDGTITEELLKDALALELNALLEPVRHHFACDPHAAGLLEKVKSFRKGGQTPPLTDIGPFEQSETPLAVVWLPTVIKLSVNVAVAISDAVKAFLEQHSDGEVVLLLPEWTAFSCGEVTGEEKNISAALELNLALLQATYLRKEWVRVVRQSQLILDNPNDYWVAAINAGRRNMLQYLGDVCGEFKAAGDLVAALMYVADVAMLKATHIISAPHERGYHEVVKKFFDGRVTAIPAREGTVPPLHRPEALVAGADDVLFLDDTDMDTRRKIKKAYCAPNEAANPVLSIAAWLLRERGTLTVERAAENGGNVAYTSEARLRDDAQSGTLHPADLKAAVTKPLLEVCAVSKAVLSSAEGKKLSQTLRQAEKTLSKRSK

[8] = biological target: T4, Tyrosyl-tRNA synthetase, putative (Trypanosoma cruzi (strain CL Brener)); experiment: Trypanosoma cruzi tyrosyl tRNA synthetase (TcYRS) SOP; type: functional; details: 30 µM
[9] = biological target: Chromo domain-containing protein 1 (Saccharomyces cerevisiae (strain ATCC 204508 / S288c) (Baker's yeast)) (UniProt P32657); experiment: ScCHD-1 Enzyme Inhibition Assay; type: functional; details: 30 µM; note: in the data most compounds retested in dose-response had high values
Chromo domain-containing protein 1 (Saccharomyces cerevisiae (strain ATCC 204508 / S288c) (Baker's yeast)), sequence (P32657 whole entry, the tested form may be a part): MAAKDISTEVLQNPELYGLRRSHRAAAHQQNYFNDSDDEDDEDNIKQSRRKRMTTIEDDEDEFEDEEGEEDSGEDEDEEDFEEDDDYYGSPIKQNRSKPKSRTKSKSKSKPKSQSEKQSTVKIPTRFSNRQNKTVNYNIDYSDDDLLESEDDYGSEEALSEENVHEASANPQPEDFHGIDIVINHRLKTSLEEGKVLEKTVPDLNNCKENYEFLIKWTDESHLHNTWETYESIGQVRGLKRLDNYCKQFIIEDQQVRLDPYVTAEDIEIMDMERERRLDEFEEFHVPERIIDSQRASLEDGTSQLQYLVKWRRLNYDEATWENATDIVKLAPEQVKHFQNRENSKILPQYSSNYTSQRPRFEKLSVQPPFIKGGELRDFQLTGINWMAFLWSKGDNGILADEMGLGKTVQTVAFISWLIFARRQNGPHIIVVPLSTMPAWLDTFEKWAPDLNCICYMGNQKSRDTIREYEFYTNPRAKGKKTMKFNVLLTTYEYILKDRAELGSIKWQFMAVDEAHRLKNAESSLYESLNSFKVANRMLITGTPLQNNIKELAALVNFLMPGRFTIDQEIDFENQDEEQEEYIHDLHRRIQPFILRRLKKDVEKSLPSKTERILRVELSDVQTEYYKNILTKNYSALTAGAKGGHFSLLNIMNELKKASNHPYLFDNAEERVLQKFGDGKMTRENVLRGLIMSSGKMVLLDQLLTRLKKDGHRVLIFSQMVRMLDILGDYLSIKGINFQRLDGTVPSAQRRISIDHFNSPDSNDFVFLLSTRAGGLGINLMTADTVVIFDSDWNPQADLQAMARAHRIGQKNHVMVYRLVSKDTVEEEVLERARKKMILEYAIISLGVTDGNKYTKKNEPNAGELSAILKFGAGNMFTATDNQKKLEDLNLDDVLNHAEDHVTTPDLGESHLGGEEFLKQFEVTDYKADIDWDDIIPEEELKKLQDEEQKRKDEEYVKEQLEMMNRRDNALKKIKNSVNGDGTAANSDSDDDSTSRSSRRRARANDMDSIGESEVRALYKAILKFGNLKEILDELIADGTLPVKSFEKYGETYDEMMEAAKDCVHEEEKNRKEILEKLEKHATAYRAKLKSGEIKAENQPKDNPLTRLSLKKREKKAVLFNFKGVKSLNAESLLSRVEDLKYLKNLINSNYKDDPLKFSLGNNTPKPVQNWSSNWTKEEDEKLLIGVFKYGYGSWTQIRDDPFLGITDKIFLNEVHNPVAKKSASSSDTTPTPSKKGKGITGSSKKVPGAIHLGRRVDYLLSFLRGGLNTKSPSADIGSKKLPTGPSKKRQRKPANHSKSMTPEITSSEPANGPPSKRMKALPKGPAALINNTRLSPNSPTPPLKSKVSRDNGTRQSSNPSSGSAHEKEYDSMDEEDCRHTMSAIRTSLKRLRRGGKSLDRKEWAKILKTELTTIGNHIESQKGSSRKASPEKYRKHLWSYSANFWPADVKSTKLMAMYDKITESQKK

Compound	Percent Effect [1] [%]	Percent Effect [2] [%]	Percent Effect [3] [%]	Percent Effect [4] [%]	Percent Effect (Trypanosoma cruzi) [%]	Percent Effect [5] [%]	Percent Effect [6] [%]	Percent Effect (Homo sapiens) [%]	Percent Effect [7] [%]	Percent Effect [8] [%]	Percent Effect [9] [%]
CCOc1cccc(CNc2ccccc2C(=O)OC)c1O	2.18	6.67	-9.62	-4.44	-4.32	-10.7	19	21.5	3.17	7.69	-13.3
COCCN1C[C@@H]2CN(Cc3ccsc3)CCC[C@]2(C(=O)O)C1	0.995	10.4	4.76	-2.5	-5.23	11	16.5	13.1	4.23	14.1	-4.97
CC(C)CCN1CN=C(NS(=O)(=O)c2ccc(F)cc2)NC1	-1.41	6.67	4.23	1.92	-1.38	-9.33	9.61	-4.88	5.29	10.3	-8.81
CN(C)CC1CN(CCOc2cccc(C#N)c2)CCO1 (configuration not stated)	-2.7	-5.26	-2.16	-5.38	-4.95	5.75	-8.71	-3.58	1.48	3.7	4.04
CN(C)Cc1nn(C)c2c1CCN(S(=O)(=O)c1cccs1)C2	-0.0797	13	2.64	-2.7	1.48	3.23	5.57	14.8	8.47	8.97	-7.57
CN1CCCc2cc(CNC(=O)c3ccc(NC4CC4)nc3)ccc21	-1.41	6.33	52	6.12	-0.923	2.8	0.515	-2.19	6.25	10.1	-6.23
O=C(c1ccc2c(c1)CCC2)N1C[C@@H](CN2CCOCC2)[C@@H](CO)C1	-4.64	2.67	1.02	21.3	-6.52	0	1.22	0.733	3.83	3.7	-3.15
Cn1cc(CN2CCCC3(CCN(c4nncs4)C3)C2)cn1 (configuration not stated)	-9.67	2.7	2.26	-4.09	-2.83	-1.24	1.97	-4.18	1.07	6.17	-0.679
O=C(Cn1nc(-c2ccc(F)cc2)oc1=O)Nc1ccccc1	0.224	21.1	-0.861	-9.34	3.01	-2.3	21.6	7.21	6.37	21.9	-11.6
CC(C)C(=O)N1CCN(C(=O)c2cc(C(C)C)on2)[C@H]2CS(=O)(=O)C[C@H]21	-2.71	18.1	-7.12	11.2	3.4	7.06	17.5	13.2	0	7.69	-5.25
CN(Cc1cn2c(n1)CN(C1CCOC1)CC2)Cc1ccco1 (configuration not stated)	0.0628	5.33	0.778	1.26	5.99	-58.2	16.1	15.2	6.25	20	-10.2
C=C(C)CN(Cc1cccc(O)c1)C1CCC(O)CC1 (configuration not stated)	-4.6	5.41	-0.588	6.05	-2.64	-0.248	6.44	-11.6	2.15	6.17	-4.17
CCOCCCNC(=O)c1cc(C)nc(N2CCCC2)n1	-10.2	12	-12.6	7.96	4.91	-11.1	5.36	8.1	1.06	10.3	-14
N#Cc1ccc(C2CC(=O)Nc3c2cnn3C2CCCC2)cc1 (configuration not stated)	-3.53	13.3	0.53	17.4	4.77	19.3	3.66	6.86	1.64	8.64	-14.9
c1ccc(C2CCCN2Cc2nnnn2C2CC2)cc1 (configuration not stated)	-4.62	-6.94	-1.81	-5.25	-3.01	-1.32	9.12	-12.1	3.16	0	7.75
CCn1ccnc1CN1CCN(C(C)C(=O)N2CCC(C)CC2)CC1 (configuration not stated)	-2.02	2.7	-8.85	9.21	2.88	-3.14	15.4	11	3.96	11	-4.46
CNS(=O)(=O)c1ccc(C(=O)NCCNc2ncccn2)cc1	-3.65	10.5	-2.1	-1.6	-2.52	-1.08	7.36	-4.68	6.4	23.5	-3.3
c1cnc2c(c1)cc([C@H]1CCCO1)n2CCN1CCCCC1	4.1	9.46	12	-7.44	-7.91	-0.232	9.52	7.5	2.15	3.9	-12.4
OCCN1CCOC2(CCCN(c3cccc(F)c3)C2)C1 (configuration not stated)	-3.44	13.3	5.94	-3.82	0.394	0.233	8.55	3.49	10.6	24.4	-6.84
CC(=O)NCC1CCN(CC2CCOc3ccccc3C2)CC1 (configuration not stated)	-1.44	15.3	-4.21	14	1.85	9.27	13.2	-5.31	4.21	15.4	-2.81
Cc1cnc2c(S(=O)(=O)NCC3CCS(=O)(=O)C3)cccc2c1 (configuration not stated)	-3.39	21.1	-0.0656	-5	6.26	3.24	16.8	7.48	7.39	23.5	-10.9
Cc1nc(C2CCCN(C(=O)c3scnc3C)C2)no1 (configuration not stated)	-3.05	6.94	-13.5	8.6	4.76	1.77	14.2	-0.897	-1.05	2.56	-2.17
